This is part of a sample that, as a whole, favours compounds with a hit. Of some 83,000 tested, about 20% had one in any assay.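 Single-concentration screen, 48 h exposure, 96-well plates. Endpoint: percent growth. Below 10 = active.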 Active and inactive are the calls of the source.
Tests used:
Test in all cases: NCI-60 one-dose screen, 48 h (100 = growth as untreated, 0 = no growth, -100 = all killed)
HCT-15 colon = conditions: 10 µM unless noted
HT29 colon = conditions: 10 µM unless noted
SNB-75 CNS = conditions: 10 µM unless noted
SNB-19 CNS = conditions: 10 µM unless noted
U251 CNS = conditions: 10 µM unless noted
PC-3 prostate = conditions: 10 µM unless noted
SK-MEL-5 melanoma = conditions: 10 µM unless noted
UACC-62 melanoma = conditions: 10 µM unless noted
LOX IMVI melanoma = conditions: 10 µM unless noted
SK-MEL-28 melanoma = conditions: 10 µM unless noted
SK-MEL-2 melanoma = conditions: 10 µM
EKVX NSCLC = conditions: 10 µM unless noted
SN12C renal = conditions: 10 µM unless noted
UO-31 renal = conditions: 10 µM unless noted
TK-10 renal = conditions: 10 µM unless noted
ACHN renal = conditions: 10 µM unless noted
A498 renal = conditions: 10 µM unless noted
CCRF-CEM leukemia = conditions: 10 µM unless noted
MOLT-4 leukemia = conditions: 10 µM unless noted
CAKI-1 renal = conditions: 10 µM unless noted

Measured: growth

CCCCN1CCCC[C@@H]1C(=O)N[C@H](C(=O)N(C)[C@H](CCc1nc(C(=O)N[C@@H](Cc2ccccc2)C[C@H](C)C(=O)OC)cs1)C(C)C)C(C)C
inactive: HCT-15 colon 59.4% | HT29 colon 68.9% | SNB-75 CNS 75.2% | SNB-19 CNS 57.9% | U251 CNS 83.8% | PC-3 prostate 35% | SK-MEL-5 melanoma 53.5% | UACC-62 melanoma 43.6% | LOX IMVI melanoma 80% | SK-MEL-28 melanoma 76.4% | SK-MEL-2 melanoma 68.1% | EKVX NSCLC 65.8% | SN12C renal 82.2% | UO-31 renal 52.3% | TK-10 renal 102% | ACHN renal 59.7% | A498 renal 61.2% | CCRF-CEM leukemia 38.8% | MOLT-4 leukemia 35.2%

O=C(Nc1ccc(C(=O)Nc2ccc(C3=NCCCN3)cc2)cc1)Nc1ccc(C2=NCCCN2)cc1
inactive: HCT-15 colon 100% | HT29 colon 92.8% | SNB-75 CNS 91% | SNB-19 CNS 95.6% | U251 CNS 84.6% | PC-3 prostate 90% | SK-MEL-5 melanoma 54.7% | UACC-62 melanoma 82.7% | LOX IMVI melanoma 85.8% | SK-MEL-28 melanoma 105% | SK-MEL-2 melanoma 62.8% | EKVX NSCLC 61.4% | SN12C renal 91.6% | UO-31 renal 82.6% | TK-10 renal 96.7% | ACHN renal 86% | A498 renal 119% | CCRF-CEM leukemia 70.9% | MOLT-4 leukemia 81.5%

Cc1cc2c(-c3nc4ccccn4c3Nc3cccc4ccccc34)c(O)c(O)cc2c(O)c1-c1c(C)cc2c(-c3nc4ccccn4c3Nc3cccc4ccccc34)c(O)c(O)cc2c1O
active: SK-MEL-5 melanoma 1.82% | UACC-62 melanoma 1.11% | LOX IMVI melanoma 9.84%
inactive: HCT-15 colon 41.4% | HT29 colon 27.5% | SNB-75 CNS 30% | SNB-19 CNS 15.6% | U251 CNS 12.9% | PC-3 prostate 16% | SK-MEL-28 melanoma 34.5% | SK-MEL-2 melanoma 38.3% | EKVX NSCLC 51.4% | SN12C renal 16.7% | UO-31 renal 44% | TK-10 renal 50.9% | ACHN renal 49.2% | A498 renal 29.6% | MOLT-4 leukemia 31.2%

Cc1cc(N(CCNc2ccnc3cc(Cl)ccc23)Cc2ccc3c(c2)OCO3)nc(N2CCN(C)CC2)n1
active: HCT-15 colon 0.627% | HT29 colon 0.16% | U251 CNS -22.1% | SK-MEL-5 melanoma -96.1% | LOX IMVI melanoma -71.8% | SK-MEL-28 melanoma -65.7% | SK-MEL-2 melanoma -57.5% | UO-31 renal 2.58% | TK-10 renal -24.9% | ACHN renal -20.6% | CCRF-CEM leukemia -11.8% | MOLT-4 leukemia 0.0794%
inactive: SNB-75 CNS 32.4% | SNB-19 CNS 29.4% | PC-3 prostate 48.2% | UACC-62 melanoma 33.7% | EKVX NSCLC 73.4% | SN12C renal 60.7% | A498 renal 42.6%

CCN1CCN(c2nc(C)cc(N(CCNc3ccnc4cc(Cl)ccc34)Cc3ccc4c(c3)OCO4)n2)CC1
inactive: SNB-19 CNS 29.9% | PC-3 prostate 50.7% | UACC-62 melanoma 44.9% | EKVX NSCLC 68.2% | SN12C renal 59.3% | A498 renal 53.2%
active: HCT-15 colon -6.94% | HT29 colon -13.4% | SNB-75 CNS 9.98% | U251 CNS -44.6% | SK-MEL-5 melanoma -96.6% | LOX IMVI melanoma -74.5% | SK-MEL-28 melanoma -72% | SK-MEL-2 melanoma -55.8% | UO-31 renal -41.7% | TK-10 renal -47.1% | ACHN renal -17.2% | CCRF-CEM leukemia -1.37% | MOLT-4 leukemia -3.96%

CCCCCCCCCCCC[n+]1ccccc1
active: HT29 colon 1.53% | SNB-75 CNS 0.831% | SNB-19 CNS 8.57% | U251 CNS -0.664% | PC-3 prostate -38.2% | SK-MEL-5 melanoma -95.3% | UACC-62 melanoma -41.9% | LOX IMVI melanoma -40.9% | SK-MEL-2 melanoma -30.4% | EKVX NSCLC 5.6% | SN12C renal 3.89% | TK-10 renal -54.1% | CCRF-CEM leukemia 1.54% | MOLT-4 leukemia -19.1%
inactive: HCT-15 colon 39.4% | SK-MEL-28 melanoma 21.4% | UO-31 renal 35% | ACHN renal 36.2% | A498 renal 19%

O=C(Nc1ccc(C2=NCCCN2)cc1)c1ccc(C(=O)Nc2ccc(C3=NCCCN3)cc2)nc1
inactive: HCT-15 colon 108% | HT29 colon 109% | SNB-75 CNS 87% | SNB-19 CNS 96.8% | U251 CNS 105% | PC-3 prostate 106% | SK-MEL-5 melanoma 99.3% | UACC-62 melanoma 99.5% | LOX IMVI melanoma 105% | SK-MEL-28 melanoma 120% | SK-MEL-2 melanoma 109% | EKVX NSCLC 96% | SN12C renal 99.8% | UO-31 renal 82.6% | TK-10 renal 122% | ACHN renal 107% | A498 renal 127% | CCRF-CEM leukemia 107% | MOLT-4 leukemia 85.8%

C=CC(=O)N(C)[C@H]1C[C@H]2OC(C)(C1OC)n1c3ccccc3c3c4c(c5c6ccccc6n2c5c31)C(=O)NC4 (stereo not given in full)
inactive: PC-3 prostate 17.5% | EKVX NSCLC 17.9% | ACHN renal 12.9%
active: HCT-15 colon -46.5% | HT29 colon 3.17% | SNB-75 CNS -16.8% | SNB-19 CNS -1.51% | U251 CNS -35.8% | SK-MEL-5 melanoma -94.3% | UACC-62 melanoma -28.1% | LOX IMVI melanoma -55.6% | SK-MEL-28 melanoma 5.52% | SK-MEL-2 melanoma -24.6% | SN12C renal 6.85% | UO-31 renal -30.5% | TK-10 renal -2.16% | A498 renal -38.7% | CCRF-CEM leukemia -7.8% | MOLT-4 leukemia -40.1%

COc1ccc(-c2cc3c(oc2=O)-c2ccccc2OC3OC(C)=O)cc1 (stereo not given)
inactive: HCT-15 colon 86.2% | HT29 colon 81.1% | SNB-75 CNS 100% | SNB-19 CNS 98% | U251 CNS 89.4% | PC-3 prostate 89.2% | SK-MEL-5 melanoma 98.2% | UACC-62 melanoma 81.8% | LOX IMVI melanoma 98.2% | SK-MEL-28 melanoma 118% | SK-MEL-2 melanoma 100% | EKVX NSCLC 73.2% | SN12C renal 91.5% | TK-10 renal 104% | ACHN renal 102% | CAKI-1 renal 113% | A498 renal 100% | MOLT-4 leukemia 72.4%
active: CCRF-CEM leukemia -25.9%

N#Cc1c(NC(=O)c2cccs2)[n+]([O-])c2ccc(F)cc2[n+]1[O-]
active: SK-MEL-5 melanoma 2.84%
inactive: HCT-15 colon 74.6% | HT29 colon 97.6% | SNB-75 CNS 81.1% | SNB-19 CNS 98% | U251 CNS 93.2% | PC-3 prostate 77.3% | UACC-62 melanoma 83.2% | LOX IMVI melanoma 89.9% | SK-MEL-28 melanoma 112% | SK-MEL-2 melanoma 92.9% | EKVX NSCLC 86.4% | SN12C renal 98.3% | TK-10 renal 117% | ACHN renal 89% | CAKI-1 renal 90.7% | CCRF-CEM leukemia 77.7% | MOLT-4 leukemia 90.2%

CC1(C)NC(=O)c2[nH]c3c(Cl)c(Cl)ccc3c2C1C#N (stereo not given)
inactive: HCT-15 colon 87.9% | HT29 colon 78.2% | SNB-75 CNS 75.7% | SNB-19 CNS 87.5% | U251 CNS 81.7% | PC-3 prostate 79.6% | UACC-62 melanoma 73.1% | LOX IMVI melanoma 85.5% | SK-MEL-28 melanoma 103% | SK-MEL-2 melanoma 80.6% | EKVX NSCLC 67.2% | SN12C renal 89.5% | TK-10 renal 63.2% | ACHN renal 78.6% | CAKI-1 renal 49.8% | CCRF-CEM leukemia 70.3% | MOLT-4 leukemia 62%
active: SK-MEL-5 melanoma 8.85%

COc1cc(OC)c(C(=O)/C=C/c2cc3c(cc2OCc2ccccc2)OC(C)(C)CC3)cc1CC=C(C)C
inactive: HCT-15 colon 39.7% | HT29 colon 57.9% | SNB-75 CNS 39.2% | SNB-19 CNS 80.7% | U251 CNS 29.7% | PC-3 prostate 25.2% | SK-MEL-5 melanoma 50.4% | UACC-62 melanoma 38.7% | LOX IMVI melanoma 38.9% | SK-MEL-28 melanoma 53.3% | SK-MEL-2 melanoma 82.3% | EKVX NSCLC 61.1% | UO-31 renal 51.4% | TK-10 renal 81.7% | ACHN renal 68.2% | A498 renal 98.9%
active: MOLT-4 leukemia -0.0389%

COc1cc2c(cc1OCCCCCCN1CCN(c3ncnc4ccccc34)CC1)N=CC1CCCN1C2=O (stereo not given)
inactive: HT29 colon 10.9% | SNB-19 CNS 17%
active: HCT-15 colon -2.53% | SNB-75 CNS -46.9% | U251 CNS 0.0332% | PC-3 prostate -23.1% | SK-MEL-5 melanoma -87.2% | UACC-62 melanoma -95.8% | LOX IMVI melanoma -51.1% | SK-MEL-28 melanoma -4.17% | SK-MEL-2 melanoma 3.62% | EKVX NSCLC -8.7% | SN12C renal -10.4% | TK-10 renal 1.29% | CAKI-1 renal -19.6% | CCRF-CEM leukemia -32.8% | MOLT-4 leukemia -32.1%
